According to PubChem BioAssay AID1159580 (chemical genetic matrix, 2015):
In all, about 5,500 compounds went through this assay and about 2,000 (36%) were called active. Roughly 18% stayed inconclusive and do not appear here. Cut-off read from the data, not from the text of the source: active = normalized growth mostly below about 0.91 (no sharp cut-off); inconclusive = no clear call, values can overlap the other calls; inactive = mostly above about 0.92. The list shows a part of the results.

Assay: chemical genetic growth profiling, strain panel (AID 1159580);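 note: tested at 20 µM; growth read once vehicle control cultures reached saturation at 30 °C; 1 = growth at the plate median or of vehicle wells; lower values mean less growth of the strain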
Conditions: growth OD

Measured: normalized growth

CCC(N)C(O)c1ccc(O)c(O)c1 (configuration not stated)
inactive: S. cerevisiae deletion strains, locus YJR075W, strain HOC1, hits give low values 1.01 | S. cerevisiae deletion strains, locus YKL009W, strain mrt4, hits give low values 0.996 | S. cerevisiae deletion strains, locus YKL068W, hits give low values 0.993 | S. cerevisiae deletion strains, locus YKL085W, strain MDH1 (second series), hits give low values 0.985 | S. cerevisiae deletion strains, locus YKL085W, strain MDH1, hits give low values 0.985 | S. cerevisiae deletion strains, locus YKL160W, strain elf1, hits give low values 0.999 | S. cerevisiae deletion strains, locus YKL190W, strain CNB1, hits give low values 1.01 | S. cerevisiae deletion strains, locus YKR001C, strain vps1, hits give low values 0.99 | S. cerevisiae deletion strains, locus YKR026C, strain gcn3, hits give low values 0.973 | S. cerevisiae deletion strains, locus YKR091W, strain srl3, hits give low values 0.993 | S. cerevisiae deletion strains, locus YLL001W, strain dnm1, hits give low values 1 | S. cerevisiae deletion strains, locus YLL026W, hits give low values 0.984 | S. cerevisiae deletion strains, locus YLL041C, strain sdh2, hits give low values 1 | S. cerevisiae deletion strains, locus YLR027C, strain aat2, hits give low values 0.988 | S. cerevisiae deletion strains, locus YLR039C, strain RIC1, hits give low values 1.06 | S. cerevisiae deletion strains, locus YLR058C, strain SHM2, hits give low values 1.02 | S. cerevisiae deletion strains, locus YLR102C, strain apc9, hits give low values 0.983 | S. cerevisiae deletion strains, locus YLR113W, strain HOG1, hits give low values 0.998 | S. cerevisiae deletion strains, locus YLR221C, strain rsa3, hits give low values 1 | S. cerevisiae deletion strains, locus YLR258W, strain gsy2, hits give low values 0.993 | S. cerevisiae deletion strains, locus YLR262C, strain YPT6 (second series), hits give low values 0.996 | S. cerevisiae deletion strains, locus YLR262C, strain YPT6, hits give low values 1.05 | S. cerevisiae deletion strains, locus YLR268W, strain sec22, hits give low values 0.928 | S. cerevisiae deletion strains, locus YLR320W, strain mms22, hits give low values 0.99 | S. cerevisiae deletion strains, locus YLR330W, strain CHS5, hits give low values 1.01 | S. cerevisiae deletion strains, locus YLR342W, strain FKS1 (second series), hits give low values 0.989 | S. cerevisiae deletion strains, locus YLR342W, strain FKS1, hits give low values 0.995 | S. cerevisiae deletion strains, locus YLR357W, strain rsc2, hits give low values 0.979 | S. cerevisiae deletion strains, locus YLR370C, strain arc18, hits give low values 0.989 | S. cerevisiae deletion strains, locus YLR371W, strain rom2, hits give low values 0.977 | S. cerevisiae deletion strains, locus YLR384C, strain iki3, hits give low values 0.997 | S. cerevisiae deletion strains, locus YLR418C, strain cdc73, hits give low values 1.01 | S. cerevisiae deletion strains, locus YML016C, strain PPZ1, hits give low values 1.01 | S. cerevisiae deletion strains, locus YML032C, strain rad52, hits give low values 0.972 | S. cerevisiae deletion strains, locus YML120C, strain ndi1, hits give low values 1.01 | S. cerevisiae deletion strains, locus YML124C, strain tub3, hits give low values 0.991 | S. cerevisiae deletion strains, locus YMR058W, strain fet3, hits give low values 0.987 | S. cerevisiae deletion strains, locus YMR078C, strain ctf18, hits give low values 0.977 | S. cerevisiae deletion strains, locus YMR125W, strain sto1, hits give low values 0.964 | S. cerevisiae deletion strains, locus YMR129W, hits give low values 1 | S. cerevisiae deletion strains, locus YMR205C, strain PFK2, hits give low values 0.97 | S. cerevisiae deletion strains, locus YMR223W, strain ubp8, hits give low values 1.02 | S. cerevisiae deletion strains, locus YMR231W, strain pep5, hits give low values 0.996 | S. cerevisiae deletion strains, locus YMR263W, strain SAP30, hits give low values 1.01 | S. cerevisiae deletion strains, locus YMR307W, strain GAS1, hits give low values 1.01 | S. cerevisiae deletion strains, locus YNL067W, strain RPL9B, hits give low values 0.993 | S. cerevisiae deletion strains, locus YNL071W, strain lat1, hits give low values 0.991 | S. cerevisiae deletion strains, locus YNL128W, strain TEP1, hits give low values 1.02 | S. cerevisiae deletion strains, locus YNL153C, strain GIM3, hits give low values 0.985 | S. cerevisiae deletion strains, locus YNL183C, strain NPR1, hits give low values 0.968 | S. cerevisiae deletion strains, locus YNL209W, strain ssb2, hits give low values 1 | S. cerevisiae deletion strains, locus YNL233W, strain BNI4, hits give low values 0.992 | S. cerevisiae deletion strains, locus YNL248C, strain rpa49, hits give low values 1.01 | S. cerevisiae deletion strains, locus YNL250W, strain rad50, hits give low values 0.988 | S. cerevisiae deletion strains, locus YNL271C, strain bni1, hits give low values 0.99 | S. cerevisiae deletion strains, locus YNL298W, strain CLA4, hits give low values 0.993 | S. cerevisiae deletion strains, locus YNL307C, strain MCK1, hits give low values 1 | S. cerevisiae deletion strains, locus YNL322C, strain KRE1 (second series), hits give low values 0.985 | S. cerevisiae deletion strains, locus YNL322C, strain KRE1, hits give low values 1.01 | S. cerevisiae deletion strains, locus YNR049C, strain mso1, hits give low values 0.995 | S. cerevisiae deletion strains, locus YNR052C, strain pop2, hits give low values 0.997 | S. cerevisiae deletion strains, locus YOL006C, strain TOP1, hits give low values 1.05 | S. cerevisiae deletion strains, locus YOL012C, strain htz1 0.91 | S. cerevisiae deletion strains, locus YOL147C, strain pex11, hits give low values 0.991 | S. cerevisiae deletion strains, locus YOR001W, strain rrp6, hits give low values 1 | S. cerevisiae deletion strains, locus YOR061W, strain CKA2, hits give low values 1.02 | S. cerevisiae deletion strains, locus YOR069W, strain VPS5, hits give low values 1.01 | S. cerevisiae deletion strains, locus YOR070C, strain gyp1, hits give low values 0.991 | S. cerevisiae deletion strains, locus YOR080W, strain dia2, hits give low values 0.986 | S. cerevisiae deletion strains, locus YOR083W, strain WHI5, hits give low values 1.01 | S. cerevisiae deletion strains, locus YOR106W, strain vam3, hits give low values 0.997 | S. cerevisiae deletion strains, locus YOR136W, strain idh2, hits give low values 0.989 | S. cerevisiae deletion strains, locus YOR144C, strain elg1, hits give low values 0.986 | S. cerevisiae deletion strains, locus YOR184W, strain ser1, hits give low values 1 | S. cerevisiae deletion strains, locus YOR231W, strain MKK1, hits give low values 1.02 | S. cerevisiae deletion strains, locus YOR265W, strain rbl2, hits give low values 0.99 | S. cerevisiae deletion strains, locus YOR270C, strain vph1, hits give low values 1.02 | S. cerevisiae deletion strains, locus YOR290C, strain snf2, hits give low values 0.987 | S. cerevisiae deletion strains, locus YOR316C, strain cot1, hits give low values 0.989 | S. cerevisiae deletion strains, locus YPL051W, strain arl3, hits give low values 0.983 | S. cerevisiae deletion strains, locus YPL055C, strain LGE1, hits give low values 1.03 | S. cerevisiae deletion strains, locus YPL078C, strain atp4, hits give low values 0.996 | S. cerevisiae deletion strains, locus YPL106C, strain sse1, hits give low values 0.94 | S. cerevisiae deletion strains, locus YPL240C, strain hsp82, hits give low values 1.01 | S. cerevisiae deletion strains, locus YPL241C, strain CIN2, hits give low values 1.01 | S. cerevisiae deletion strains, locus YPL256C, strain CLN2, hits give low values 1.01 | S. cerevisiae deletion strains, locus YPR119W, strain clb2, hits give low values 0.981 | S. cerevisiae deletion strains, locus YPR141C, strain kar3, hits give low values 0.984 | S. cerevisiae deletion strains, locus YPR163C, strain tif3, hits give low values 0.996 | S. cerevisiae deletion strains, locus YPR167C, strain met16, hits give low values 0.99 | S. cerevisiae deletion strains, strain wtn01, hits give low values 0.979 | S. cerevisiae strains, strain wild type, hits give low values 1.02
